Test results reported in the supplement of paper PMC10849652.
About 8,800 targets were measured; listed, in parts, are those with a hit and a random draw of the rest. About 0.5% of all pairs of compound and target were hits.

Assays:
Assay in all cases: log2 fold change, soluble protein after heating vs DMSO (PISA); higher = thermal stabilisation; K562 lysate, 10 uM; active = over 0.2 and 3.5 SD of the protein, either way, in both replicates (recomputed)
[1] = compound: CCCS(=O)(=O)Nc1ccc(F)c(C(=O)c2c[nH]c3ncc(-c4ccc(Cl)cc4)cc23)c1F [vemurafenib]
Procedure, shortened: (§1)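 Soluble protein was defined as the supernatant remaining after 21,000xg for 90 min, following pooling of heated aliquots and adjustment to 0.5% NP-40 at 4°C. Before that, crude K562 extract at 1 mg/mL protein in PBS pH 7.4 with 1 mM MgCl2 was treated with 10 μM compound for 30 min and heated for 3 min across 48°C-58°C. Quantification used TMTpro 16plex LC-MS/MS with channel sums equalised, and values are log-two fold changes in thermal stability relative to solvent controls from duplicates.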

[2] = compound: CCCS(=O)(=O)Nc1ccc(F)c(C(=O)c2c[nH]c3ncc(Cl)cc23)c1F
Procedure, shortened: as §1

[3] = compound: CCN(CCCOc1ccc2c(Nc3cc(CC(=O)Nc4cccc(F)c4)[nH]n3)ncnc2c1)CCOP(=O)(O)O [barasertib]
Procedure, shortened: as §1

[4] = compound: CC[C@@H]1C(=O)N(C)c2cnc(Nc3ccc(C(=O)NC4CCN(C)CC4)cc3OC)nc2N1C1CCCC1
Procedure, shortened: as §1

[5] = compound: CC[C@@H]1C(=O)N(C)c2cnc(Nc3ccc(C(=O)N[C@H]4CC[C@H](N5CCN(CC6CC6)CC5)CC4)cc3OC)nc2N1C(C)C [volasertib]
Procedure, shortened: as §1

[6] = compound: CCn1c(C(=O)N(C2CC2)C2CC2)cc2c3c(ncn3C)c(Nc3cc(C)n(C)n3)nc21
Procedure, shortened: as §1

[7] = compound: CCn1cc(-c2ccnc3[nH]c(-c4cccc(CN(C)C)c4)cc23)c(-c2ccc(NC(=O)N(C)C)cc2)n1
Procedure, shortened: as §1

[8] = compound: CN1CCC(CNc2ccc3ncc(-c4cccc(OC(F)(F)F)c4)n3n2)CC1
Procedure, shortened: as §1

[9] = compound: CN1CCN(CCOc2cc(OC3CCOCC3)c3c(Nc4c(Cl)ccc5c4OCO5)ncnc3c2)CC1 [saracatinib]
Procedure, shortened: as §1

[10] = compound: CN1CCN(c2nc(C3=C(c4c[nH]c5ccccc45)C(=O)NC3=O)c3ccccc3n2)CC1 [sotrastaurin]
Procedure, shortened: as §1

[11] = compound: CN1CC[C@H](c2c(O)cc(O)c3c(=O)cc(-c4ccccc4Cl)oc23)[C@H](O)C1 [alvocidib]
Procedure, shortened: as §1

[12] = compound: CN1CCc2c(c3ccccc3n2Cc2ccc(C(=O)NO)cc2)C1 [Tubastatin A]
Procedure, shortened: as §1

[13] = compound: CNC(=O)C1=CC=CC=C1NC2=NC(=NC=C2Cl)NC3=C(C=C(C=C3)N4CCOCC4)OC
Procedure, shortened: as §1

[14] = compound: CNC(=O)c1ccc(Nc2ncc(C(F)(F)F)c(NCc3nccnc3N(C)S(C)(=O)=O)n2)cc1 [defactinib]
Procedure, shortened: as §1

[15] = compound: CNc1nc(-c2ccc3c(N)n[nH]c3c2)cc(N2C[C@@H](C(=O)NC3CCCCC3)CC[C@H]2C)n1
Procedure, shortened: as §1

[16] = compound: COC(=O)N[C@@H](C)CNc1nccc(-c2cn(C(C)C)nc2-c2cc(Cl)cc(NS(C)(=O)=O)c2F)n1 [encorafenib]
Procedure, shortened: as §1

[17] = compound: COC(=O)[C@H](CCSC)NC(=O)C1=C(C=C(C=C1)NC[C@H](CS)N)C2=CC=CC=C2
Procedure, shortened: as §1

[18] = compound: COc1cc(Nc2ncc3c(n2)-c2ccc(Cl)cc2C(c2c(F)cccc2OC)=NC3)ccc1C(=O)O [alisertib]
Procedure, shortened: as §1

[19] = compound: COc1cc2nc(-c3cc(F)ccc3O)nc(N[C@@H]3CNC[C@H]3C(C)(C)O)c2cc1OC
Procedure, shortened: as §1

[20] = compound: COc1cc2ncnc(Nc3ccc(F)c(Cl)c3)c2cc1OCCCN1CCOCC1 [gefitinib]
Procedure, shortened: as §1

Measured: log2 fold change

CCNY (UniProt Q8ND76)
inactive: [1] -0.011 | [2] 0 | [3] -0.016 | [4] -0.148 | [5] 0.036 | [6] -0.103 | [7] 0.032 | [8] 0.037 | [9] 0.063 | [10] 0.025 | [11] 0.001 | [12] -0.139 | [13] -0.015 | [14] 0.011 | [15] 0.04 | [16] 0.023 | [17] -0.085 | [18] 0.037 | [19] 0.008 | [20] -0.091

CCNA2 (UniProt P20248)
inactive: [1] -0.033 | [2] -0.004 | [3] -0.056 | [4] 0.022 | [5] -0.018 | [6] -0.03 | [7] -0.183 | [8] 0.169 | [9] 0.001 | [10] 0 | [11] 0.044 | [12] 0.011 | [13] -0.002 | [14] 0.037 | [15] -0.017 | [16] 0.005 | [17] -0.012 | [18] -0.029 | [19] 0.176 | [20] 0.019

ATXN2 (UniProt Q99700)
inactive: [1] 0.007 | [2] -0.004 | [3] 0.012 | [4] 0.057 | [5] 0.001 | [6] 0.022 | [7] 0.005 | [8] -0.03 | [9] -0.014 | [10] 0.052 | [11] 0.046 | [12] -0.047 | [13] 0.016 | [14] -0.019 | [15] 0.001 | [16] 0.018 | [17] -0.003 | [18] -0.032 | [19] 0.011 | [20] 0.006

BCR (UniProt P11274)
UniProt P11274, sequence (P11274 whole entry, looked up): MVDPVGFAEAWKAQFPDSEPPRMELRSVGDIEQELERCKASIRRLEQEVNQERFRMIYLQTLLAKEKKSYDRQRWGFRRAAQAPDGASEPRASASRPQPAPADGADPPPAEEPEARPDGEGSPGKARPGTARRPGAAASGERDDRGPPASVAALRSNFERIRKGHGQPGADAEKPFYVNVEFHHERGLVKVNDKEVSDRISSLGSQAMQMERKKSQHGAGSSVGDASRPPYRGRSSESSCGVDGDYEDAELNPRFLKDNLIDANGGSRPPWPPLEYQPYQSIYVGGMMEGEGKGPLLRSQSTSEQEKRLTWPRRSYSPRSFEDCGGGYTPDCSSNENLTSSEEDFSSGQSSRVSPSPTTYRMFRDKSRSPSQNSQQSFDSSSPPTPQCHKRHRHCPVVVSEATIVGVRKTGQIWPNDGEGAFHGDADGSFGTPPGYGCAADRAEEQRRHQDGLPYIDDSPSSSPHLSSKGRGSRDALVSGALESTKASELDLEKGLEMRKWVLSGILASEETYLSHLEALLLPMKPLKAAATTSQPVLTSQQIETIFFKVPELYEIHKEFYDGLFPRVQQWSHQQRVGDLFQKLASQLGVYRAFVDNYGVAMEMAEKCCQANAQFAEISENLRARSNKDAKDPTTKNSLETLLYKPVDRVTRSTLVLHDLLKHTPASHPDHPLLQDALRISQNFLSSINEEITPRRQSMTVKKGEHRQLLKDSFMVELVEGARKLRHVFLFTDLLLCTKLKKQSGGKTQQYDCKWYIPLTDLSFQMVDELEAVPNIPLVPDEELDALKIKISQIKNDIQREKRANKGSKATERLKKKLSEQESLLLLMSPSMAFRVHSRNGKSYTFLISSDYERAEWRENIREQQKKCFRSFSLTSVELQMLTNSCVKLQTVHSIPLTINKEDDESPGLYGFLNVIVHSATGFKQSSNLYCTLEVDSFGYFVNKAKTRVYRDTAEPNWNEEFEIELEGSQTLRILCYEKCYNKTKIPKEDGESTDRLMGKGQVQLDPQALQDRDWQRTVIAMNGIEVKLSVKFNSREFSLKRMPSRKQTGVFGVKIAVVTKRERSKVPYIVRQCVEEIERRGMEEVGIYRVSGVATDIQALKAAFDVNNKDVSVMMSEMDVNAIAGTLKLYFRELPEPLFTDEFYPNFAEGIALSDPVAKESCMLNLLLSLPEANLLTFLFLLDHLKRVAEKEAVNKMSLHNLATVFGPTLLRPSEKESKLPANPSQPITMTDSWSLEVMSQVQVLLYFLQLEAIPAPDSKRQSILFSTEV
inactive: [1] 0.012 | [2] 0.043 | [3] -0.021 | [4] -0.062 | [5] -0.056 | [6] 0.015 | [7] -0.112 | [8] -0.029 | [9] 0.024 | [10] -0.018 | [11] -0.007 | [12] -0.181 | [13] 0.002 | [14] -0.008 | [15] -0.005 | [16] 0.036 | [17] 0.085 | [18] -0.008 | [19] -0.021 | [20] -0.024

CCDC22 (UniProt O60826)
inactive: [1] -0.054 | [2] 0.026 | [3] 0.052 | [4] -0.053 | [5] -0.013 | [6] 0.026 | [7] -0.027 | [8] -0.01 | [9] 0.01 | [10] 0.028 | [11] 0.024 | [12] -0.063 | [13] 0.012 | [14] -0.03 | [15] 0.009 | [16] 0.031 | [17] -0.029 | [18] 0.002 | [19] -0.009 | [20] 0.027

CD63 (UniProt P08962)
UniProt P08962, sequence (P08962 whole entry, looked up): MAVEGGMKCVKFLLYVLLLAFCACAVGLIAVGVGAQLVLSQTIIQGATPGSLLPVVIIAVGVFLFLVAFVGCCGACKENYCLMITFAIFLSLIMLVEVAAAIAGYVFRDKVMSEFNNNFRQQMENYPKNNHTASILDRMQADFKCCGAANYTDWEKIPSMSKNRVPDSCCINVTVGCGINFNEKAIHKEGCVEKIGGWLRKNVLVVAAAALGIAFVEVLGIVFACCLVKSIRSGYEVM
inactive: [1] -0.079 | [2] 0.084 | [3] 0.037 | [4] -0.036 | [5] 0.023 | [6] -0.011 | [8] 0.175 | [9] 0.073 | [10] 0.057 | [11] -0.184 | [12] 0.023 | [13] -0.013 | [14] 0.089 | [15] -0.101 | [16] 0.046 | [17] -0.055 | [18] 0.01 | [19] -0.02 | [20] -0.023
active: [7] -0.593

ATAD1 (UniProt Q8NBU5)
inactive: [1] 0.052 | [2] -0.072 | [3] -0.008 | [4] 0.024 | [5] -0.018 | [6] -0.041 | [7] -0.04 | [8] -0.03 | [9] -0.031 | [10] 0.06 | [11] -0.047 | [12] -0.016 | [13] 0.045 | [14] -0.054 | [15] 0.006 | [16] -0.049 | [17] -0.042 | [18] -0.119 | [19] 0.039 | [20] 0.22

CBR1 (UniProt P16152)
inactive: [1] -0.009 | [2] 0.011 | [3] -0.013 | [4] -0.019 | [5] 0.004 | [6] 0 | [7] -0.096 | [8] 0.077 | [9] 0.037 | [10] -0.047 | [11] -0.013 | [12] 0.015 | [13] -0.006 | [14] 0.008 | [15] -0.041 | [16] 0 | [17] 0.02 | [18] -0.024 | [19] 0.023 | [20] -0.068

BCL2L12 (UniProt Q9HB09)
UniProt Q9HB09, sequence (Q9HB09 whole entry, looked up): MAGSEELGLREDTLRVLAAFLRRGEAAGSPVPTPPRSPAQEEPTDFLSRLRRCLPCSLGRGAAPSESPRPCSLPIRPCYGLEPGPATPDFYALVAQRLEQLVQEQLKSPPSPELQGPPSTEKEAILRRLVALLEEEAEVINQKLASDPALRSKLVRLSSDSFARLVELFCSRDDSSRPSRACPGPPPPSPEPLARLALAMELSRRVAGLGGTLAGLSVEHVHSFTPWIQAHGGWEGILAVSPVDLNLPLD
inactive: [1] -0.032 | [2] 0.08 | [3] 0.166 | [4] 0.013 | [5] -0.06 | [6] 0.087 | [7] 0.018 | [8] 0.116 | [9] 0.057 | [10] -0.007 | [11] 0.012 | [12] 0.016 | [13] -0.087 | [14] 0.113 | [15] -0.059 | [16] -0.207 | [17] 0.023 | [18] 0.008 | [19] 0.1 | [20] -0.062

ATAD3B (UniProt Q5T9A4)
active: [7] 0.383
inactive: [1] -0.022 | [2] 0.016 | [3] -0.007 | [4] -0.004 | [5] -0.019 | [6] 0.014 | [8] -0.205 | [9] -0.018 | [10] -0.013 | [11] 0.124 | [12] 0.047 | [13] -0.029 | [14] 0.046 | [15] 0.039 | [16] 0.016 | [17] -0.128 | [18] 0.006 | [19] -0.008 | [20] -0.001

CDC42BPA isoform 6 (UniProt Q5VT25)
UniProt Q5VT25, sequence (Q5VT25 whole entry, looked up): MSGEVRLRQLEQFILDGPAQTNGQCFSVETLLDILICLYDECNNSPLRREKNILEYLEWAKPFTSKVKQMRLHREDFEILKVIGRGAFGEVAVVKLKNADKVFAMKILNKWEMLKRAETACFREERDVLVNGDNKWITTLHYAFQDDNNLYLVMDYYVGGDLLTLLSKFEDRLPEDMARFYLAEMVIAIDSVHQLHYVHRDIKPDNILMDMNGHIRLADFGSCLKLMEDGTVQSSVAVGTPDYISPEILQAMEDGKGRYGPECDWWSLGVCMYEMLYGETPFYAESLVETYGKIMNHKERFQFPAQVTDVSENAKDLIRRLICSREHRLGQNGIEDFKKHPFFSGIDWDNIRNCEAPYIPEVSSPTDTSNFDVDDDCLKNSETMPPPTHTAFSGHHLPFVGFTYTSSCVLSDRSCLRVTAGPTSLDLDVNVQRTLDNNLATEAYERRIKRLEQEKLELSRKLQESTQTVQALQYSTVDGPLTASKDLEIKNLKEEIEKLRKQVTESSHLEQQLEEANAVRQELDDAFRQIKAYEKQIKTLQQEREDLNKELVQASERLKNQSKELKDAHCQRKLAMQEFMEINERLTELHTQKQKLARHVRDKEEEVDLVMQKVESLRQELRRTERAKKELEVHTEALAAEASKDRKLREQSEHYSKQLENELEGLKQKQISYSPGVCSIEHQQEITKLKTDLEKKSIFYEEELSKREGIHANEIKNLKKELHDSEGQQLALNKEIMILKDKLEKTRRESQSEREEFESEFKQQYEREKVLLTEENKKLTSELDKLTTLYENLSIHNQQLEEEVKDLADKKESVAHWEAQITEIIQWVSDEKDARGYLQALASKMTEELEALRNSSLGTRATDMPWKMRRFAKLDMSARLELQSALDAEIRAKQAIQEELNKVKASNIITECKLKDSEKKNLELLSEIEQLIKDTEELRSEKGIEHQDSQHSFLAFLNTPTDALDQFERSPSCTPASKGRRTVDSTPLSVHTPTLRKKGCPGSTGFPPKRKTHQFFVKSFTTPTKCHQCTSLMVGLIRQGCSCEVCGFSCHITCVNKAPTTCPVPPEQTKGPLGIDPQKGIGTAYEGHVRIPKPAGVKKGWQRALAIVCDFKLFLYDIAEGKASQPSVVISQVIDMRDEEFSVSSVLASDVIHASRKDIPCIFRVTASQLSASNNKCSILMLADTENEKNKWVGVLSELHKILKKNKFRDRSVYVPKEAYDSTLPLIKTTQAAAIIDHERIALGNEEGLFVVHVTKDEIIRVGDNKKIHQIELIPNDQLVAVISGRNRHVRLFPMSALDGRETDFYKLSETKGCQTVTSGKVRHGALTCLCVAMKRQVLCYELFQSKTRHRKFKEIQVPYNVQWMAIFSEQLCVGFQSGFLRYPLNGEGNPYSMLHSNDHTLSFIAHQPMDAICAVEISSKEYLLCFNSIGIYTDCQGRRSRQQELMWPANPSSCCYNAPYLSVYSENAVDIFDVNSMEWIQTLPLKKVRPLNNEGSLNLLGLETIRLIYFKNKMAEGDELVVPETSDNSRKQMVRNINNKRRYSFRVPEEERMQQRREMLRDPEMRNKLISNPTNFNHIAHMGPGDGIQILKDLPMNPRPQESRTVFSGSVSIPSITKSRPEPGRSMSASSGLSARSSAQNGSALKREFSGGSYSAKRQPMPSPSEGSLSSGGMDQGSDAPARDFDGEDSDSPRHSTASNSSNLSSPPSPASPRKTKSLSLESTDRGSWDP
inactive: [1] 0.01 | [2] 0.036 | [3] -0.006 | [4] -0.111 | [5] -0.043 | [6] 0.021 | [7] 0.062 | [8] -0.118 | [9] -0.021 | [10] -0.023 | [11] -0.099 | [12] -0.13 | [13] -0.015 | [14] -0.002 | [15] -0.065 | [16] 0.017 | [17] 0.093 | [18] -0.005 | [19] -0.019 | [20] -0.004

CAPNS1 (UniProt P04632)
inactive: [1] -0.032 | [2] 0.021 | [3] 0.11 | [4] -0.027 | [5] 0.04 | [6] -0.006 | [8] 0.07 | [9] 0.003 | [10] -0.012 | [11] 0.021 | [12] -0.022 | [13] 0.032 | [14] 0.027 | [15] -0.005 | [16] 0.022 | [17] -0.129 | [18] -0.012 | [19] -0.051 | [20] -0.062
active: [7] -0.334

CBFA2T3 (UniProt O75081)
UniProt O75081, sequence (O75081 whole entry, looked up): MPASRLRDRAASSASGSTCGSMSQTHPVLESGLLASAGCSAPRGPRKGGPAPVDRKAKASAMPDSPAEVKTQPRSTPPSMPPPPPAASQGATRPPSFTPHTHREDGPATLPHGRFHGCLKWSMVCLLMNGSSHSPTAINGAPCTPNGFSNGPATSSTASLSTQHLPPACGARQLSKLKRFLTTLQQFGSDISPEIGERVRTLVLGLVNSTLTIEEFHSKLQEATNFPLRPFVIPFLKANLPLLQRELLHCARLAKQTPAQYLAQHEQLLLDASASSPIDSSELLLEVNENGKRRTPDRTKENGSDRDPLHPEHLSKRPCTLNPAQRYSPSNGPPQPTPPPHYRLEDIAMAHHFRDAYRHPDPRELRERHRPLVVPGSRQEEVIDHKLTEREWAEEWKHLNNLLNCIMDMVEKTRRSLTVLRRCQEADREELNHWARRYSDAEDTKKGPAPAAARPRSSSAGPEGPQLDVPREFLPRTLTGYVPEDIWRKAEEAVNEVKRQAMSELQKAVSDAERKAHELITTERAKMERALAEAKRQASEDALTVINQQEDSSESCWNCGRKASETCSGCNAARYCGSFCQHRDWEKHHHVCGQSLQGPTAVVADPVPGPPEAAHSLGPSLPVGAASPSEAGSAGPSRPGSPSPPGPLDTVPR
inactive: [1] -0.043 | [2] 0.018 | [3] -0.055 | [4] 0.003 | [5] -0.02 | [6] -0.007 | [7] -0.023 | [8] -0.018 | [9] 0.021 | [10] 0.015 | [11] -0.039 | [12] -0.131 | [13] 0.028 | [14] 0.004 | [15] 0.051 | [16] 0.056 | [17] 0.037 | [18] 0.031 | [19] -0.042 | [20] 0.018

CAMKK1 isoform 2 (UniProt Q8N5S9)
inactive: [1] -0.041 | [2] -0.062 | [3] 0.11 | [4] 0.103 | [5] 0.136 | [6] 0.115 | [7] -0.204 | [8] 0.041 | [9] -0.063 | [10] -0.013 | [11] 0.088 | [12] -0.167 | [14] 0.051 | [15] -0.118 | [16] 0.014 | [17] 0.126 | [18] -0.033 | [19] -0.048 | [20] 0.03
active: [13] 0.305

CCAR2 (UniProt Q8N163)
UniProt Q8N163, sequence (Q8N163 whole entry, looked up): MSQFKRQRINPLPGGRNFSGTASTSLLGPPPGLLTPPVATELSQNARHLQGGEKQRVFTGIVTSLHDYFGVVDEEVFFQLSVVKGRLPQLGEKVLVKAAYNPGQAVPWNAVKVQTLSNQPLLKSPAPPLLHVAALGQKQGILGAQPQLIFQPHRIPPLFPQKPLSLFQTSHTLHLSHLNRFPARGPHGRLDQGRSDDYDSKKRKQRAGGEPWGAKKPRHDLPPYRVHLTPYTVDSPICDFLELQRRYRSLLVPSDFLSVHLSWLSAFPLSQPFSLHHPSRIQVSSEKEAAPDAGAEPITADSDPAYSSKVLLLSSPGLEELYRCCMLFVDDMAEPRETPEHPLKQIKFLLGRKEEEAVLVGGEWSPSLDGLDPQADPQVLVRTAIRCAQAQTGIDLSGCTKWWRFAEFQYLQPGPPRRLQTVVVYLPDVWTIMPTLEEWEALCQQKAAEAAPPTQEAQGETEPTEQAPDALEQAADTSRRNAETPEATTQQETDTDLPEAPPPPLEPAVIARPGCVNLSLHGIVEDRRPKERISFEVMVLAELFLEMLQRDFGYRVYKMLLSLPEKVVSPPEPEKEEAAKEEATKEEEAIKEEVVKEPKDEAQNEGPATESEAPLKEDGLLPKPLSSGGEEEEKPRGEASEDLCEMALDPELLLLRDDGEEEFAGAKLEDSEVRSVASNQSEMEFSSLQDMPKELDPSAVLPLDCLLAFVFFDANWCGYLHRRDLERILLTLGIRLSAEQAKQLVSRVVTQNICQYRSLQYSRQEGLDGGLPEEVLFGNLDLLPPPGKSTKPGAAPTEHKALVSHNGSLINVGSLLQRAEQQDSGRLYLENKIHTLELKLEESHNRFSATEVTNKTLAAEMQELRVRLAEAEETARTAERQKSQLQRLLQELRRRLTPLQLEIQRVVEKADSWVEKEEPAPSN
inactive: [1] -0.007 | [2] -0.004 | [3] -0.047 | [4] -0.01 | [5] -0.031 | [6] 0.01 | [7] -0.057 | [8] 0.032 | [9] -0.002 | [10] 0.007 | [11] -0.052 | [12] -0.096 | [13] 0.001 | [14] 0.018 | [15] -0.02 | [16] 0.014 | [17] 0.011 | [18] 0.014 | [19] 0 | [20] 0.003

CDC25C (UniProt P30307)
inactive: [1] 0.031 | [2] 0.093 | [3] -0.028 | [4] -0.08 | [5] -0.004 | [6] 0.083 | [7] 0.314 | [8] 0.155 | [9] -0.053 | [10] 0.016 | [11] 0.022 | [12] -0.09 | [13] 0.041 | [14] 0.067 | [15] -0.073 | [16] 0.078 | [17] 0.14 | [18] 0.054 | [19] 0.04 | [20] -0.069
